According to the supplement of paper PMC10849652:
Of roughly 7,900 targets only a part is listed; those with a hit were picked by preference. About 0.6% of all pairs of compound and target were hits.

Each target was assayed with CC1=NC(=CC=C1)C2=C(N=C(N2)C(C)(C)C)C3=CC4=NC=CN=C4C=C3 (assay: log2 fold change, soluble protein after heating vs DMSO (PISA); higher = thermal stabilisation; K562 cells, 10 uM, 30 min; active = over 0.2 and 3.5 SD of the protein, either way, in both replicates (recomputed)).
Outline: (§1)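 Soluble protein was defined as the supernatant after 21,000xg for 90 min. It came from K562 cells at 2×10^6 cells/mL given 10 μM compound for 30 min, heated in aliquots for 3 min across 48°C-58°C, pooled, and extracted in PBS with 0.5% NP-40 at 4°C, and was quantified by TMTpro 16plex LC-MS/MS with equalised channel sums. Thermal stability against control samples, from duplicates, is reported as log2 fold change.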

Sequence of UniProt P01116 (P01116 whole entry, looked up): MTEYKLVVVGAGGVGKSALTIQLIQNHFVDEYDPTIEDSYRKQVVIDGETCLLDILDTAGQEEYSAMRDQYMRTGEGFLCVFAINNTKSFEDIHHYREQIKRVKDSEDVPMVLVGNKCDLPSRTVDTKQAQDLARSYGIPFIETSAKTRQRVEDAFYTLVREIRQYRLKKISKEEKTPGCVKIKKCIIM
Sequence of UniProt Q9Y2U8 (Q9Y2U8 whole entry, looked up): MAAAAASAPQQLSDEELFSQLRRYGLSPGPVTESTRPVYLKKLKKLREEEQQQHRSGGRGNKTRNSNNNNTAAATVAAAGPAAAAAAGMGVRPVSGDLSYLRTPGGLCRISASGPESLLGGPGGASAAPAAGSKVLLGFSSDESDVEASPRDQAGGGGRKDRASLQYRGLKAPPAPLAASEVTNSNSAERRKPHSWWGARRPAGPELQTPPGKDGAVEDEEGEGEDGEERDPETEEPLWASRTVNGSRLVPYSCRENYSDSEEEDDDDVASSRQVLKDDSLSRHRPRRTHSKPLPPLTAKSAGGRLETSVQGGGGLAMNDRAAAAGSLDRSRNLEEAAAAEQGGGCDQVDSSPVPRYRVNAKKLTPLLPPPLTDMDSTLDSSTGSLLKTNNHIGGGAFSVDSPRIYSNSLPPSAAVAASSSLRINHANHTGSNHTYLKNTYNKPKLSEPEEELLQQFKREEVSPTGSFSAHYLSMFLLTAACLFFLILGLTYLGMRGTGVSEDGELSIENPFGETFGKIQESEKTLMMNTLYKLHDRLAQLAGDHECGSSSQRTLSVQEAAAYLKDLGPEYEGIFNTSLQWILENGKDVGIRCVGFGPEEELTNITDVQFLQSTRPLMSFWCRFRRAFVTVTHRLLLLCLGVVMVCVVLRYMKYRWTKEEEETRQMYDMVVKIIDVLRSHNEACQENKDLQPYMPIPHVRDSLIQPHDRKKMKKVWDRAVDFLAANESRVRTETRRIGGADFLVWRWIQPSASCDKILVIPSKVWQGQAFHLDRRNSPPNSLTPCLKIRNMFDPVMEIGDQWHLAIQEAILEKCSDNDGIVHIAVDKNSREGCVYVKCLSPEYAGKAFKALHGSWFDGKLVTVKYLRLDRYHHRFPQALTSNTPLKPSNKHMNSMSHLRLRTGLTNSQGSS
Sequence of UniProt Q9H0C8 (Q9H0C8 whole entry, looked up): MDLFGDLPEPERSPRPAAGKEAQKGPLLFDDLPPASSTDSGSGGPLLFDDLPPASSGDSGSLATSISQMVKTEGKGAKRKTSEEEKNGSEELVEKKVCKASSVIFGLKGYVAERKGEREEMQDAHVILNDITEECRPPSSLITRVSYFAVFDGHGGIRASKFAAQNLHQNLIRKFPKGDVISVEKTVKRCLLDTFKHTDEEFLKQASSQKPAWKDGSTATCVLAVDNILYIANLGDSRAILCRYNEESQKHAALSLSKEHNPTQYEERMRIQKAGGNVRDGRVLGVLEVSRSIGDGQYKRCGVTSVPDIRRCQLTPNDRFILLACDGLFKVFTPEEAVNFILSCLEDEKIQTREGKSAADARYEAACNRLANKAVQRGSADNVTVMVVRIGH
Sequence of UniProt P07948 (P07948 whole entry, looked up): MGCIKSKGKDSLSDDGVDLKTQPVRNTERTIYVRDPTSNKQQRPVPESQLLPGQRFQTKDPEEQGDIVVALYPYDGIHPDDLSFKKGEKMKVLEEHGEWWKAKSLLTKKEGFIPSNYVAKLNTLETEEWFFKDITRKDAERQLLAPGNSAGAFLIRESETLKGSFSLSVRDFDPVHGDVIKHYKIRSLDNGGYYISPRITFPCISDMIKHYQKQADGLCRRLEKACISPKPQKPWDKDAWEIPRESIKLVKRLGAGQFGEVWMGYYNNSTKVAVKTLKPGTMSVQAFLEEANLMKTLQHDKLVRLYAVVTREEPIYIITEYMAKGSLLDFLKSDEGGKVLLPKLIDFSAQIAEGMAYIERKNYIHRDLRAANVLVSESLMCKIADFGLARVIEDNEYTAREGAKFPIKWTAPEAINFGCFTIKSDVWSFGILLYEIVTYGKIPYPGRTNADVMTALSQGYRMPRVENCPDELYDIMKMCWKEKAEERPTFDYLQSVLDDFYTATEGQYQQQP
Sequence of UniProt Q8WV07 (Q8WV07 whole entry, looked up): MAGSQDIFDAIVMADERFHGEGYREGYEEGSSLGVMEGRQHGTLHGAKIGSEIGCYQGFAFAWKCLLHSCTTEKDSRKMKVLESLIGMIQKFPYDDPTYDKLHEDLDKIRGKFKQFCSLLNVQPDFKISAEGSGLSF
Sequence of UniProt Q03252 (Q03252 whole entry, looked up): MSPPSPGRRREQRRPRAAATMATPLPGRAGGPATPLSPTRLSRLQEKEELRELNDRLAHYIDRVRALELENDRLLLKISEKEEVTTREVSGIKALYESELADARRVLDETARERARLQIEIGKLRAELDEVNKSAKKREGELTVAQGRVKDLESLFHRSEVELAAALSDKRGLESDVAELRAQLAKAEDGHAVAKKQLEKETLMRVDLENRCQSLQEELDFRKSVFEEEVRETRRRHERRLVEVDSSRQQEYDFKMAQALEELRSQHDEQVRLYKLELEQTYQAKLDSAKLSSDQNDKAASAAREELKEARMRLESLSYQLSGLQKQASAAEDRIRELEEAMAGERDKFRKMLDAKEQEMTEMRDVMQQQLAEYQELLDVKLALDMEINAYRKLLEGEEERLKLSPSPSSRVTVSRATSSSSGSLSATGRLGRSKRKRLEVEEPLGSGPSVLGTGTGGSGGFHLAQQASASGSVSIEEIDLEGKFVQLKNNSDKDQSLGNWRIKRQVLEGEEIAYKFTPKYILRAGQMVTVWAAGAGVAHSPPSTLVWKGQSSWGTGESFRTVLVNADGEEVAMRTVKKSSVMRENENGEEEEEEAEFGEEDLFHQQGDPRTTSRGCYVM
Sequence of UniProt P23276 (P23276 whole entry, looked up): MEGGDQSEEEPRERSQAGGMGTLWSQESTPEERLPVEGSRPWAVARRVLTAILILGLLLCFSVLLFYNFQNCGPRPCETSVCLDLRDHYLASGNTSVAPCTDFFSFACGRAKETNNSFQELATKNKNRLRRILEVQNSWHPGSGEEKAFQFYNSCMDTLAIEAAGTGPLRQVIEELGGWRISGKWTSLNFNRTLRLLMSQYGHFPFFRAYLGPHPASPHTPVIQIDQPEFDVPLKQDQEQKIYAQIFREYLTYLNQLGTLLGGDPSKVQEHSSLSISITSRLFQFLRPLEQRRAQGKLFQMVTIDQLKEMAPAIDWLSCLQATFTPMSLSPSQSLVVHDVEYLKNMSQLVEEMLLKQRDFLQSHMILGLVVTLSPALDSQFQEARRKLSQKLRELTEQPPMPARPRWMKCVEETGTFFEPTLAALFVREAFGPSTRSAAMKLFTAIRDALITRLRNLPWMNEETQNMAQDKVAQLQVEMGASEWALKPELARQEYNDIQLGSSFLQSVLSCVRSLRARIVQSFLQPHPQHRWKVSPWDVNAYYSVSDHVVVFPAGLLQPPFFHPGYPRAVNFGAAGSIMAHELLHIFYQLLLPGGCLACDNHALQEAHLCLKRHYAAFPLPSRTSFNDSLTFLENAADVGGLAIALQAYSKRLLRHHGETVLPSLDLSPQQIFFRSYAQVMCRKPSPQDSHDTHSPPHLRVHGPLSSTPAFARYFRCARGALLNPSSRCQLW
Sequence of UniProt Q9H3F6 (Q9H3F6 whole entry, looked up): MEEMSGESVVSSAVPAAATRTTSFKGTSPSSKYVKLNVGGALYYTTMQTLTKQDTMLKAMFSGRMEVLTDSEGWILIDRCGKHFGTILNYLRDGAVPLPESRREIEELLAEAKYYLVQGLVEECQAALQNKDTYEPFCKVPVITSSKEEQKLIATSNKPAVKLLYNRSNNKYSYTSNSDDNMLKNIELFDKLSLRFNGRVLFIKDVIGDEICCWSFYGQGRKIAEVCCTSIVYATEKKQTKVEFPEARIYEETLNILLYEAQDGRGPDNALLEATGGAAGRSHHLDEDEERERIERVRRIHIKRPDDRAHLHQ
Sequence of UniProt Q13422 (Q13422 whole entry, looked up): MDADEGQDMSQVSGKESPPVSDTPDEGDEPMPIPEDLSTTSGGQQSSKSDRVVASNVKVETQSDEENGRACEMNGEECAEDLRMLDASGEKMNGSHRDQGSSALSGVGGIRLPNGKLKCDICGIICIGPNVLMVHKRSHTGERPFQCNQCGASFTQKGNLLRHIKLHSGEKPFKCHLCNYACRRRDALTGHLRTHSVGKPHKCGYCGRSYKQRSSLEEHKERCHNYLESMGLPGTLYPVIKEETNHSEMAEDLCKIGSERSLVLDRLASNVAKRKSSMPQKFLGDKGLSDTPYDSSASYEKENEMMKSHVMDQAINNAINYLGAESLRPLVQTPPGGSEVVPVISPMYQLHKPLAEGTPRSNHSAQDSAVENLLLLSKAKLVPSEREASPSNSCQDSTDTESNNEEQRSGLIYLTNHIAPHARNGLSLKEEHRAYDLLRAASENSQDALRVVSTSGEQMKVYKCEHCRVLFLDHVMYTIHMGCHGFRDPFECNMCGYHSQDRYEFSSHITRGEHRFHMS
Sequence of UniProt Q4G0J3 (Q4G0J3 whole entry, looked up): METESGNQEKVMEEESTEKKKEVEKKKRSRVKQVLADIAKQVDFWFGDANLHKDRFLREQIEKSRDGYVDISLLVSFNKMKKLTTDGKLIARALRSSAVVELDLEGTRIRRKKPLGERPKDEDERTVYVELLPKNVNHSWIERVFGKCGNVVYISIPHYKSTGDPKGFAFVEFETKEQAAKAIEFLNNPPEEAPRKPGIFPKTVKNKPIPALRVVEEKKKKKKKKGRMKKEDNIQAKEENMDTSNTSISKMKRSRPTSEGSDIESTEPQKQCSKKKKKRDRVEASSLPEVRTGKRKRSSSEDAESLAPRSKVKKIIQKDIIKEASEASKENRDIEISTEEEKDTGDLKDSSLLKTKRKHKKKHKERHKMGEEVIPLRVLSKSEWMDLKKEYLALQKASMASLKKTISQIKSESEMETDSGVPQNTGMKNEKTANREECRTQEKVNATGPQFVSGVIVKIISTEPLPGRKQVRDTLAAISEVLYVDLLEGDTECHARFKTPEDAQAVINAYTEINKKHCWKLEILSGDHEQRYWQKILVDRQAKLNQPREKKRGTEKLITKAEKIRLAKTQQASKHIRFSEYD

| Target | log2 fold change |
| --- | --- |
| LTV1 (UniProt Q96GA3) | -0.035 (inactive) |
| LEMD3 (UniProt Q9Y2U8) | -0.017 (inactive) |
| LMNA (UniProt P02545) | -0.002 (inactive) |
| MDC1 (UniProt Q14676) | -0.076 (inactive) |
| MED16 (UniProt Q9Y2X0) | 0.036 (inactive) |
| ILF2 (UniProt Q12905) | -0.041 (inactive) |
| ITIH4 (UniProt Q14624) | 0.214 (inactive) |
| ITPRIP (UniProt Q8IWB1) | 0.081 (inactive) |
| LYN (UniProt P07948) | 0.037 (inactive) |
| IGFBP4 (UniProt P22692) | 0.003 (inactive) |
| MAP2K2 (UniProt P36507) | 0.028 (inactive) |
| KRAS isoform 2 (UniProt P01116) | -0.026 (inactive) |
| LMBRD2 (UniProt Q68DH5) | 0 (inactive) |
| LDAH isoform 2 (UniProt Q9H6V9) | -0.024 (inactive) |
| LMNB2 (UniProt Q03252) | 0.063 (inactive) |
| IMMT isoform 2 (UniProt Q16891) | 0.002 (inactive) |
| ILKAP (UniProt Q9H0C8) | 0.168 (inactive) |
| KEL (UniProt P23276) | 0.01 (inactive) |
| LTO1 (UniProt Q8WV07) | -0.009 (inactive) |

| Target | log2 fold change |
| --- | --- |
| KLC2 (UniProt Q9H0B6) | 0.015 (inactive) |
| MAPK8 isoform 3 (UniProt P45983) | -0.012 (inactive) |
| KCTD10 (UniProt Q9H3F6) | 0.017 (inactive) |
| MED17 (UniProt Q9NVC6) | 0.005 (inactive) |
| LPCAT3 (UniProt Q6P1A2) | 0.033 (inactive) |
| MEPCE (UniProt Q7L2J0) | -0.252 (inactive) |
| LDLR (UniProt P01130) | 0.01 (inactive) |
| ILF3 isoform 7 (UniProt Q12906) | -0.036 (inactive) |
| MICU2 (UniProt Q8IYU8) | 0.05 (inactive) |
| MAN2B2 (UniProt Q9Y2E5) | -0.056 (inactive) |
| LARP7 isoform 3 (UniProt Q4G0J3) | -0.053 (inactive) |
| IKZF1 (UniProt Q13422) | 0.041 (inactive) |
| MFGE8 (UniProt Q08431) | -0.061 (inactive) |
| MAGEA9 (UniProt P43362) | -0.087 (inactive) |
| MAPRE3 (UniProt Q9UPY8) | 0.074 (inactive) |
| MAP4 (UniProt E7EVA0) | -0.061 (inactive) |
| MDN1 (UniProt Q9NU22) | 0.061 (inactive) |
| MIA2 (UniProt Q96PC5) | -0.016 (inactive) |

What follows are targets tested with CCCCN(Cc1ccc(C(=O)NO)cc1)C(=O)Nc1ccccc1 [Nexturastat A] in the same assay as above.
Outline: as §1

| Target | log2 fold change |
| --- | --- |
| LTV1 (UniProt Q96GA3) | 0.248 (inactive) |
| LEMD3 (UniProt Q9Y2U8) | 0.026 (inactive) |
| LMNA (UniProt P02545) | -0.022 (inactive) |
| MDC1 (UniProt Q14676) | 0.048 (inactive) |
| MED16 (UniProt Q9Y2X0) | 0.162 (inactive) |
| ILF2 (UniProt Q12905) | 0.084 (inactive) |
| ITIH4 (UniProt Q14624) | 0.014 (inactive) |
| ITPRIP (UniProt Q8IWB1) | 0.005 (inactive) |
| LYN (UniProt P07948) | 0.293 (inactive) |
| IGFBP4 (UniProt P22692) | 0.019 (inactive) |
| MAP2K2 (UniProt P36507) | -0.001 (inactive) |
| KRAS isoform 2 (UniProt P01116) | -0.063 (inactive) |
| LMBRD2 (UniProt Q68DH5) | 0.019 (inactive) |
| LDAH isoform 2 (UniProt Q9H6V9) | 0.032 (inactive) |
| LMNB2 (UniProt Q03252) | -0.04 (inactive) |
| IMMT isoform 2 (UniProt Q16891) | -0.155 (inactive) |
| ILKAP (UniProt Q9H0C8) | 0 (inactive) |
| KEL (UniProt P23276) | 0.117 (inactive) |
| LTO1 (UniProt Q8WV07) | 0.245 (inactive) |

| Target | log2 fold change |
| --- | --- |
| KLC2 (UniProt Q9H0B6) | 0.001 (inactive) |
| MAPK8 isoform 3 (UniProt P45983) | -0.099 (inactive) |
| KCTD10 (UniProt Q9H3F6) | 0.051 (inactive) |
| MED17 (UniProt Q9NVC6) | 0.052 (inactive) |
| LPCAT3 (UniProt Q6P1A2) | -0.226 (inactive) |
| MEPCE (UniProt Q7L2J0) | -0.057 (inactive) |
| LDLR (UniProt P01130) | 0 (inactive) |
| ILF3 isoform 7 (UniProt Q12906) | 0.146 (inactive) |
| MICU2 (UniProt Q8IYU8) | 0.198 (inactive) |
| MAN2B2 (UniProt Q9Y2E5) | -0.062 (inactive) |
| LARP7 isoform 3 (UniProt Q4G0J3) | 0.016 (inactive) |
| IKZF1 (UniProt Q13422) | -0.006 (inactive) |
| MFGE8 (UniProt Q08431) | 0.161 (inactive) |
| MAGEA9 (UniProt P43362) | 0.005 (inactive) |
| MAPRE3 (UniProt Q9UPY8) | -0.07 (inactive) |
| MAP4 (UniProt E7EVA0) | 0.161 (inactive) |
| MDN1 (UniProt Q9NU22) | -0.009 (inactive) |
| MIA2 (UniProt Q96PC5) | 0.015 (inactive) |
